# Calls of active or inactive are those of the source.
# What was measured:
# Albumin (Bos taurus) = Albumin (Bos taurus) (UniProt P02769); test: bovine serum albumin binders on microarray, profiling panel, artefact control for SMM control protein annotation, biochemical, small-molecule microarray, Alexa647 label, 635/667 nm fluorescence (AID 1118); settings: BSA-A647 binding, fluorescence 635 nm, higher = more signal;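 note: score merges 667 nm emission intensity and signal-to-noise per printed compound spot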
# [1] = small-molecule microarray binders of probe aXIP, primary screen, biochemical, NeuroSMM set, 635/667 nm fluorescence (AID 1119); settings: higher = more signal, called active from +8 up or from −8 down;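 note: probe is the protein aXip251-270 applied at 1 µg/mL to compound-printed slides; binding of probe to printed compounds measured as 667 nm fluorescence plus signal to noise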
# [2] = small-molecule binders of probe aNOTCH3, primary screen, biochemical, small-molecule microarray, 635/667 nm fluorescence (AID 1120); settings: higher = more signal;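 note: probe is a biotin-tagged antibody raised against NOTCH3 rather than NOTCH3 protein; score merges spot fluorescence near 667 nm with spot signal to noise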
# [3] = small-molecule binders of probe aNOTCH2, primary screen, biochemical, small-molecule microarray, 635/667 nm fluorescence (AID 1121); settings: higher = more signal;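 note: score merges feature fluorescence read at 667 nm with its signal to noise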
# [4] = biological target: Carbonic anhydrase 2 (Homo sapiens) (UniProt P00918); test: CAII small-molecule binders, profiling panel, biochemical, small-molecule microarray, Alexa647-labelled CAII (AID 1122); settings: CAII-A647 binding fluorescence, higher = more signal
# [5] = COS7 lysate on small-molecule microarray, probe aHis, 635 nm (AID 1123); settings: COS7 cell lysate, fluorescence, higher = more signal;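 note: z-score combines 667nm fluorescence intensity with signal-to-noise per printed compound spot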
# [6] = compound binding in COS7 lysate, probe aLAP1, primary screen, cell lysate, small-molecule microarray (AID 1124); settings: probe aLAP1, fluorescence, higher = more signal;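 note: lysate comes from COS7 cells expressing LAP1 and is applied at 0.3 µg/mL; score merges spot fluorescence near 667 nm with signal-to-noise over triplicate slides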
# Sam68 (KHDRBS1) = test: Sam68 small-molecule binders, primary screen, biochemical, small-molecule microarray, 635 nm fluorescence (AID 1125); settings: small-molecule microarray binding, higher = more signal;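 note: score merges 667 nm channel intensity with signal to noise over triplicate slides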
# [7] = test system: Chordin-like protein 2 (CHRDL2); test: CHRDL2 small-molecule binders, primary screen, biochemical, small-molecule microarray, 635 nm fluorescence (AID 1126); settings: small-molecule microarray binding, fluorescence 635 nm; higher = more signal;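 note: printed compound slides probed with Chrdl2 protein at 4 µg/mL for 1 h at 4 C; score merges 667 nm emission intensity with signal to noise over three replicate slides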
# [8] = biological target: Concanavalin-A (Canavalia ensiformis) (UniProt P02866); test: ConA small-molecule binders, primary screen, artefact control for SMM control protein annotation, biochemical, small-molecule microarray, Alexa647 label, 635 nm (AID 1127); settings: ConA-A647 binding fluorescence, higher = more signal;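 note: z combines 667 nm emission intensity with signal-to-noise across three replicate slides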
# [9] = anti-His antibody binders, primary screen, artefact control for SMM control protein annotation, biochemical, small-molecule microarray, 635 nm fluorescence (AID 1128); settings: anti-His Alexa647 antibody binding, higher = more signal;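 note: score merges feature fluorescence with signal-to-noise for each printed compound spot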
# [10] = test system: Human papillomavirus type 1a E7 protein (residues 1-88); test: HPV1a E7 small-molecule binders, primary screen, biochemical, small-molecule microarray, residues 1-88, 635 nm (AID 1129); settings: small-molecule microarray binding, fluorescence 635 nm; higher = more signal
# [11] = biological target: Focal adhesion kinase 1 (Homo sapiens) (UniProt Q05397); test: small-molecule microarray binders of FAK, primary screen, biochemical, 635/667 nm fluorescence, BSA, DTT (AID 1130); settings: PTK2 binding, 635 nm fluorescence, higher = more signal;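 note: composite of spot emission at 667 nm and signal to noise over triplicate slides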
# [12] = test system: Fibrinogen (Alexa647-labelled); test: fibrinogen binders on compound microarrays, profiling panel, artefact control for SMM control-protein annotation, biochemical, small-molecule microarray, 635/667 nm fluorescence (AID 1131); settings: fibrinogen-A647 binding fluorescence, higher = more signal;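 note: z-score merges 667 nm fluorescence with per-spot signal-to-noise over triplicate slides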
# [13] = biological target: Follistatin (Homo sapiens) (UniProt P19883); test: follistatin binders on small-molecule microarrays, primary screen, biochemical, small-molecule microarray, 635/667 nm fluorescence (AID 1132); settings: FST binding, 635 nm fluorescence, higher = more signal
# [14] = biological target: Fibroblast growth factor 2 (Homo sapiens) (UniProt P09038); test: FGF2 binders on small-molecule microarrays, primary screen, biochemical, small-molecule microarray, 635/667 nm fluorescence (AID 1133); settings: small-molecule microarray binding, FGF2, fluorescence 635/667; higher = more signal
# [15] = mitochondrial membrane potential change in A549 cells, profiling panel, cell-based, JC-1 fluorescence, basal, 24 h, 100 nL (AID 1138); settings: higher = more signal;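 note: A549 lung adenocarcinoma cells under basal conditions with no added stimulus; test concentration not given here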
# Lefty1 = Lefty1 binders on small-molecule microarrays, primary screen, biochemical, small-molecule microarray, 635/667 nm fluorescence (AID 1139); settings: small-molecule microarray binding, fluorescence 635/667; higher = more signal
# [16] = test system: wheat germ agglutinin (Triticum aestivum), Alexa647-labelled; test: wheat germ agglutinin binders on compound microarrays, profiling panel, artefact control for SMM control-protein annotation, biochemical, small-molecule microarray, 635/667 nm fluorescence (AID 1140); settings: WGA-A647 binding, 635 nm fluorescence, higher = more signal;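 note: score merges 667 nm feature emission with signal to noise over triplicate slides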
# [17] = biological target: Luciferin 4-monooxygenase (Photinus pyralis) (UniProt P08659); test: firefly luciferase enzyme inhibitors, primary screen, biochemical, luminescence, purified enzyme, 2006 set (AID 1141); settings: SteadyGlo luminescence, 30 min, higher = more signal, called active from +8 up or from −8 down;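 note: cell-free assay with purified firefly luciferase at 100 ng per well in PBS; test concentration not given here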
# Sequence of Luciferin 4-monooxygenase (Photinus pyralis) (P08659 whole entry, looked up): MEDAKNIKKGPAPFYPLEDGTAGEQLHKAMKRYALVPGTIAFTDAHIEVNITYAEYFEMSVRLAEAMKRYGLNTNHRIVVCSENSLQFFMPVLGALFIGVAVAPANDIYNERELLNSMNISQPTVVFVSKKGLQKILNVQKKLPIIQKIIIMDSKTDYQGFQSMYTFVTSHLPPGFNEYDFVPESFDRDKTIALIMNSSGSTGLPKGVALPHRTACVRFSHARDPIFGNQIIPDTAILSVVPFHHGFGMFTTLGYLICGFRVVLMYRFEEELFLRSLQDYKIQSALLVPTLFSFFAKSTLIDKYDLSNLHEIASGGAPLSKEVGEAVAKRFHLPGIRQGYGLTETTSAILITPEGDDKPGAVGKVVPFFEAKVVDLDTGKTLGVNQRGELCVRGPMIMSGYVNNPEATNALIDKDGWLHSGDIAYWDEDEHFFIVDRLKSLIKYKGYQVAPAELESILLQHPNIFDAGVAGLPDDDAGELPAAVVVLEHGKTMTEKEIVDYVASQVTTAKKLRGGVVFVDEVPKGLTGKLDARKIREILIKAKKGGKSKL
# Sequence of Concanavalin-A (Canavalia ensiformis) (P02866 whole entry, looked up): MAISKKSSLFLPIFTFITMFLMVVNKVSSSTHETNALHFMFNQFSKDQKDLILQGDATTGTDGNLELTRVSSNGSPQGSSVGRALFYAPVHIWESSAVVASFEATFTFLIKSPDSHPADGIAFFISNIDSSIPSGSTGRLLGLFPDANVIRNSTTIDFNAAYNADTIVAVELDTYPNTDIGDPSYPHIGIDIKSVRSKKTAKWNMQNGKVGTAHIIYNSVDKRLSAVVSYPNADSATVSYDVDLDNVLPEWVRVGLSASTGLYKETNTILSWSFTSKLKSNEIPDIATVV
# Sequence of Fibroblast growth factor 2 (Homo sapiens) (P09038 whole entry, looked up): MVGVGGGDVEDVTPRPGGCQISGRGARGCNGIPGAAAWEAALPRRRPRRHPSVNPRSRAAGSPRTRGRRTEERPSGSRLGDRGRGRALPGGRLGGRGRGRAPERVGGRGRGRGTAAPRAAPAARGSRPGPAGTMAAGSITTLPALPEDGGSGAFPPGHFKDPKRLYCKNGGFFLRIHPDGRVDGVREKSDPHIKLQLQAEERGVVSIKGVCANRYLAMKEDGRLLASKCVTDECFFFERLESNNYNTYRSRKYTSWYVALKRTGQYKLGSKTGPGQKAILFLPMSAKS
# Sequence of Albumin (Bos taurus) (P02769 whole entry, looked up): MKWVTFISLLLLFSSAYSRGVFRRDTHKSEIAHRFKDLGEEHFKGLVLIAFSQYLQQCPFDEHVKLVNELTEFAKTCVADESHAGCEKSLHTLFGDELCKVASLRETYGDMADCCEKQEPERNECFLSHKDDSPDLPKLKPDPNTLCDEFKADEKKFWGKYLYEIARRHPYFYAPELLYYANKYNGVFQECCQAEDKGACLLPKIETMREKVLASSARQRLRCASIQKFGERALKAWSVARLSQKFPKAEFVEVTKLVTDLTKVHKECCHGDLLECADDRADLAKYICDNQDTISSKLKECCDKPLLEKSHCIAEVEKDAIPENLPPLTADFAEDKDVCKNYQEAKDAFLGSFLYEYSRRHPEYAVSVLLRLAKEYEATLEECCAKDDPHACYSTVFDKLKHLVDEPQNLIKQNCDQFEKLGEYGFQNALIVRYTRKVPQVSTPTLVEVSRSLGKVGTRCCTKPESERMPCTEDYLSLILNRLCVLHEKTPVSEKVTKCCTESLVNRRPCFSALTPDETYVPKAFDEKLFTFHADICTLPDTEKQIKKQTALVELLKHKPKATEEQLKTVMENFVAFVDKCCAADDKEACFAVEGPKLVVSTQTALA
# Sequence of Focal adhesion kinase 1 (Homo sapiens) (Q05397 whole entry, looked up): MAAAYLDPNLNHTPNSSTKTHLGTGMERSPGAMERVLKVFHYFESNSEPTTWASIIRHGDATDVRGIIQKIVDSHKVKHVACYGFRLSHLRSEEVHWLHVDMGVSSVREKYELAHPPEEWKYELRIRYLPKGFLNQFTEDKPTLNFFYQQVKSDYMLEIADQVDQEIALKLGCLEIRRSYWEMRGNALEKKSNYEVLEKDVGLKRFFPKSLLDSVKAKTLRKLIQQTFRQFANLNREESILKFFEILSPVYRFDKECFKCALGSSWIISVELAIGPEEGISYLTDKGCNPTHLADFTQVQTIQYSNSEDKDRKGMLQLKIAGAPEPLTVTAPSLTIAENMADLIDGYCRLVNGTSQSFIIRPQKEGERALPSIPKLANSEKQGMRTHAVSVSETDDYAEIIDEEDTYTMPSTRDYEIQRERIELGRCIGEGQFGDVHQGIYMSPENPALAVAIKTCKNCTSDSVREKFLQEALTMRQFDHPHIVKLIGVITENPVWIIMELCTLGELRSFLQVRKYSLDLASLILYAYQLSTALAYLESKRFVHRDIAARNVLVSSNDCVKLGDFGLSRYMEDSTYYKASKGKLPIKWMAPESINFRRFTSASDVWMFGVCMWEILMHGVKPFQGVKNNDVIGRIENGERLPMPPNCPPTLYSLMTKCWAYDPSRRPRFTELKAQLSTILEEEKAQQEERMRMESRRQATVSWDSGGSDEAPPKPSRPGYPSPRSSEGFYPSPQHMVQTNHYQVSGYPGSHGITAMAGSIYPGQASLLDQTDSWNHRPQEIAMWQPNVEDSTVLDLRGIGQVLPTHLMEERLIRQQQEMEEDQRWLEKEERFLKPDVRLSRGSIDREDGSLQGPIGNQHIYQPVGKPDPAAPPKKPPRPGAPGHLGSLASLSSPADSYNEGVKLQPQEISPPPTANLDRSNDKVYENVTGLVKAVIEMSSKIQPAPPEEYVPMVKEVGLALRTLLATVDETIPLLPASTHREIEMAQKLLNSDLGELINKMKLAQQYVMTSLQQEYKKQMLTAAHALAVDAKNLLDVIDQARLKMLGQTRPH
# Sequence of Follistatin (Homo sapiens) (P19883 whole entry, looked up): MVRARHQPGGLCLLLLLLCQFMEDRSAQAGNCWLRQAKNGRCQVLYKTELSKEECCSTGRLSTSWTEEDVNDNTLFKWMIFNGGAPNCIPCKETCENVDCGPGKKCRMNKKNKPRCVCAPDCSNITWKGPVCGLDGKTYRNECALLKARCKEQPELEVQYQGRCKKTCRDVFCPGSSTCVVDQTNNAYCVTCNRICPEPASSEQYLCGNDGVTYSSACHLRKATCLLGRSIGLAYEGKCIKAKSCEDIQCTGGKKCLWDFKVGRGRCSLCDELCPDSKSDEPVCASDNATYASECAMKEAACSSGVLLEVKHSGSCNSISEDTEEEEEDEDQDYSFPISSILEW
Compound,composite z-score (Albumin (Bos taurus)),composite Z-score [1],composite z-score [2],composite z-score [3],composite z-score [4],composite z-score [5],composite z-score [6],composite z-score (Sam68 (KHDRBS1)),composite z-score [7],composite z-score [8],composite z-score [9],composite z-score [10],composite z-score [11],composite z-score [12],composite z-score [13],composite z-score [14],z-score [15],composite z-score (Lefty1),composite z-score [16],z-score [17]
Cc1ccc(S[C@]2(C(=O)NC3CC3)CC(=O)N(Cc3ccccc3)[C@@H]2c2ccc(CO)cc2I)cc1,0.596,-0.35 (inactive),-0.209,0.0012,0.742,2.25,0.337,0.0282,-0.682,-0.391,-0.744,-0.0095,-0.557,-0.394,-0.868,-0.131,2.49,-1.86,-0.567,-1.42 (inactive)
CN(C)CCCCCCNC(=O)[C@H]1C[C@H]2C(=O)N[C@@H](CCCCN)C(=O)N2[C@H]1c1cccc(OCCO)c1,0.733,5.67 (inactive),1.95,0.986,0.773,4.1,0.952,1.33,1.46,1.25,3.31,1.35,3.91,0.977,1.54,0.844,0.332,1.41,1.64,-0.485 (inactive)
CCCC[C@@H]1C[C@H]1[C@@H](NC(=O)c1ccccc1)c1ccc(C(=O)OC)cc1,-0.108,0.953 (inactive),-0.048,0.0203,0.287,0.157,-0.156,-0.316,-1.26,-0.364,-0.248,-0.429,0.0213,0.0563,-0.676,-1.67,0.348,-0.684,-0.113,-0.438 (inactive)
C=CCOC(=O)[C@@H]1[C@H]2C(=O)O[C@H](c3ccccc3)[C@H](c3ccccc3)N2[C@H](c2ccc(OCCOC(=O)[C@@H]3C[C@@H]4C(=O)NCC(=O)N4[C@@H]3c3ccc(O)cc3)cc2)[C@@]12C(=O)Nc1ccc(I)cc12,0.471,-0.666 (inactive),-0.0879,-0.108,0.617,1.04,-0.143,1.31,1.03,1.19,1.88,1.21,0.823,0.342,1.36,1.27,-1.73,0.734,0.86,0.401 (inactive)
COC(=O)[C@@]1(Cc2ccc(F)cc2)[C@H]2c3cc(C(=O)N(C)C)n(Cc4ccccc4)c3C[C@H]2CN1C(=O)c1ccccc1,0.816,0.0843 (inactive),0.215,0.0431,0.183,2.05,0.495,0.78,-0.643,1.04,1.38,0.789,-0.109,0.91,0.787,-0.525,0.906,0.0954,1.16,2.14 (inactive)
COCCCNC(=O)[C@@H]1c2ccccc2C(=O)N(Cc2ccccc2Cl)[C@H]1c1ccc(CO)cc1,-0.432,-0.129 (inactive),-0.147,0.151,0.656,1.72,-0.503,0.95,0.683,0.772,3.19,1.17,0.36,0.381,1.33,1.04,2.35,0.753,-0.0431,-1.27 (inactive)
COc1ccc([Si](C)(C)[C@H]2[C@H](CCO)O[C@@]3(C(=O)N(Cc4ccc(N(C=O)c5ccccc5)cc4)c4ccccc43)[C@@H]2C)cc1,0.598,-0.12 (inactive),-0.127,-0.164,-0.0062,0.407,-0.33,-0.852,-0.957,0.538,0.841,0.179,0.114,-0.568,0.191,-0.408,0.357,0.151,0.655,0.221 (inactive)
C=C(COC)/C(=C/C[C@@H](OC(=O)c1ccncc1)c1ccc(CO)o1)c1cc(C(=O)OC)ccc1OC,0.0436,-0.0882 (inactive),0.0979,-0.104,0.482,0.641,1.46,1.31,1.1,1.14,0.68,1.24,0.987,0.933,1.46,1.92,0.526,1.64,0.707,-1.83 (inactive)
COC(=O)[C@@]1(Cc2ccc(OC)cc2)[C@@H]2C(=CC(=O)[C@H]2CC(=O)C(=O)N2CCCC2)CN1C(=O)c1ccccc1,0.826,-0.0056 (inactive),0.132,-0.152,0.558,2.23,0.0014,-0.685,-0.694,0.0351,1.47,0.882,0.528,0.802,-0.0125,-0.322,1.55,-0.319,0.357,0.826 (inactive)
COc1cc2c(cc1O)C(c1cccs1)N(C)CC2 (stereo not given),0.393,-0.0667 (inactive),-0.28,-0.182,0.311,0.0056,-0.465,-1.2,-0.231,-1.2,-1,-1.33,0.756,-0.861,-0.123,-0.0571,-0.278,-0.574,-1.05,0.146 (inactive)
CC(C)[Si](C#Cc1ccc(Oc2ccccc2)cc1)(O[Si](C#Cc1ccc(Oc2ccccc2)cc1)(C(C)C)C(C)C)C(C)C,0.216,0.387 (inactive),-0.0188,-0.037,0.603,0.407,0.115,0.562,0.156,-0.76,1.69,0.701,0.0273,0.654,0.218,0.925,0.108,1.07,0.372,-0.637 (inactive)

# — PubChem BioAssay
